High-throughput results as filed in PubChem BioAssay.
Sampled rows, rich in hits. Any-hit rate of the full collection: about 2.4%.
Mito fusion act = mitochondrial division inhibition or fusion activation; S. cerevisiae fusion-defective mutant growth rescue, CellTiterGlo 48 h; Potency, µM (titrated, usually from 46.1 µM), hits mostly activators; actives 0.23% (n = 320,000); AID 485298; note: nearly all actives have a fitted effect of over 45% in size
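Temperature-sensitive fusion-defective S. cerevisiae (e.g. fzo1-1, mgm1-5) were grown with compound in YPEG medium (3% ethanol, 3% glycerol) for 48 hours at 37C. Growth rescue was measured as viability by CellTiterGlo luminescence after 10 minutes at ambient.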
A-T KAP1 phos = candidate therapy for ataxia-telangiectasia; F2112 A-T fibroblasts, KAP-1 phosphorylation AlphaLISA; neocarzinostatin DNA damage 30 min before lysis; Potency, µM (highest dose often 57.5 µM), hits mostly activators; actives 0.19% (n = 320,000); note: nearly all actives have a fitted effect of over 45% in size
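hTERT-immortalized A-T patient fibroblasts (F2112), 500 cells/well in OPTI-MEM, 1% FBS, got compounds for 60 min, then NCS for 30 min at 37C. Lysates were then assayed for phospho-KAP-1 by AlphaLISA (anti-pKAP1 donor, anti-KAP1 acceptor beads), 6 hr at 25C.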
aSyn yeast inh = rescues yeast growth from alpha-synuclein toxicity; actives 0.14% (n = 370,000); Yeast expressing alpha-synuclein, growth rescue, BacTiter-Glo, 24 h; Potency, µM (titrated, usually from 46.1 µM), usual class: activators; AID 652106; note: nearly all actives have a fitted effect of over 65% in size
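Screening used galactose-induced yeast with toxic alpha-synuclein levels, exposed to compound for 24 hr at 30 deg C. Cell growth, read with BacTiter-Glo luminescence, gave the measured signal.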
TDP-43 yeast inh = rescues yeast growth from TDP-43 toxicity. actives 1.8% (n = 410,000). TDP-43 expressing yeast growth rescue, BacTiter-Glo, 24 h. Potency, µM (doses to about 46.1 µM), most hits filed as activators; note: nearly all actives have a fitted effect of over 50% in size
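Galactose-induced TDP-43 yeast, OD600=0.02, compound pinned; 24 hr, 30 deg C; BacTiter-Glo luminescence for growth. Inhibitors of TDP-43 toxicity read as activators.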
Abeta yeast res = A-beta toxicity reversal in yeast; AID 1347071; actives 0.063% (n = 410,000); yeast expressing A-beta42, growth rescue, OD600, 48 h; response scale: 0% DMSO, 100% iron-clioquinol control; Potency, µM (top dose mostly 46.1 µM), most hits filed as activators; note: nearly all actives have a fitted effect of over 55% in size
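Yeast growth medium received pinned compounds, then yeast cells expressing toxic A-beta were added; plates incubated at 30 C for 48 hr. Growth read as absorbance at 600 nm, normalized to DMSO and equimolar FeCl3 plus clioquinol controls.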
FUS yeast rescue = FUS proteinopathy suppression in yeast; S. cerevisiae FUS-expressing, growth rescue, OD600, 24 h; Potency, µM (series often up to 76.6 µM), usual class: activators; actives 0.24% (n = 390,000); AID 1347120; note: nearly all actives have a fitted effect of over 55% in size
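Steps: raffinose overnight preculture; dilution to OD 0.005 in 2% galactose minimal medium; compound addition (concentration series); 24hr at 30C, 99% humidity; absorbance read at 600 nm.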
Numbers stand for hits; . = inactive; ? = inconclusive; / = no result given; ! = a repeat was not active; [ ] = remark or other dose. Calls come from the whole dose curve; as a rule, active = well fitted curve in the direction sought with a large enough effect; inconclusive = small, poorly fitted or top-dose-only effect, or another doubt; inactive = no such curve, though single readings can be large; an effect the other way counts as inactive or inconclusive.

SMILES	Mito fusion act	A-T KAP1 phos	aSyn yeast inh	TDP-43 yeast inh	Abeta yeast res	FUS yeast rescue
Cc1ccc(/C(C#N)=C\c2ccc(N3CCOCC3)o2)cc1	.	.	.	.	.	.
COc1cc(C(=O)NCC(=O)OCC(=O)c2cccc3ccccc23)cc(OC)c1OC	.	.	.	.	.	13µM
CC(=O)c1cc(CN2C(=O)c3ccccc3C2=O)cs1	.	.	.	14µM	.	.
CCN(CC)c1ccc(/C=N/NC(=O)c2nnn(-c3nonc3N)c2C(C)C)c(O)c1	.	.	14.1µM	?	14.1µM	?
Cc1nc2ccc(S(=O)(=O)NCC(=O)NCc3ccc(F)cc3)cc2s1	/	/	/	/	/	.
COc1cccc(CNC(=O)c2nn(C)c3c2CSc2ccccc2-3)c1	/	/	/	17.8µM	.	?
O=c1onc(-c2ccccc2)n1Cc1ccc([N+](=O)[O-])cc1	/	/	.	8.9µM	.	.
C/C(=C\C(=O)c1ccccc1)Nc1ccc(O)cc1	.	.	.	.	.	/
CCc1ccc(NC(=O)CCn2c(=O)c3cccn3c3ccccc32)cc1	.	.	.	13µM	.	?
CN1CCc2nc3sc(C(=O)Nc4ccccc4OC(F)(F)F)c(N)c3cc2C1	/	/	/	17.8µM	.	?
COc1cccc(-n2c(C)nc3c(cnn3-c3ccc(C)c(C)c3)c2=O)c1	/	/	/	22µM	.	.
COc1ccc(C(=O)C(CN2CCOCC2)c2ccccc2)cc1 (stereo not drawn)	.	/	.	?	.	.
CCN(CC)S(=O)(=O)c1ccc2c(c1)nc(CN(C)C(=O)c1cccc(Cl)c1)n2C	/	/	/	.	.	.
Cc1nc(-c2ccccc2)sc1CCNC(=O)c1ccco1	/	/	.	17.8µM	.	.
O=C(c1cccc(S(=O)(=O)N2CCCCCC2)c1)N1CCN(c2ccccc2F)CC1	.	.	.	?	.	.
O=C(Nc1nc(-c2ccco2)c(-c2ccco2)s1)c1ccc(F)cc1F	.	?	.	.	.	.
N#Cc1ccc(CSc2nc3sc4c(c3c(=O)n2-c2ccc(Br)cc2)CCCC4)cc1	/	/	/	/	/	.
O=C(Nc1nnc(-c2cccs2)o1)c1cc(-c2ccccc2)nc2ccccc12	12.6µM	.	?	.	?	.
COc1ccc(C)c2sc(N3CCN(C(=O)c4ccco4)CC3)nc12	/	/	/	22.4µM	.	.
CN(C)C(=O)CCc1ccc2c3c([nH]c2c1)[C@]1(CCC2CCCC2)[C@@H](C(=O)N2CCOCC2)C[C@H](CC(=O)NCCC2=CCCCC2)C(=O)N1CC3	/	.	.	.	.	16µM
S=C(NCc1ccc(Cl)cc1)OC1CCC12CCC(c1ccccc1)CC2 (stereo not drawn)	/	/	/	/	/	.
O=C(COc1ccc(F)cc1Cl)Nc1cccc(S(=O)(=O)N2CCCC2)c1	.	.	.	35µM	.	.
CCOc1cc(/C=C(\C#N)C(=O)Nc2ccc(C)cc2)ccc1OCc1cc(=O)n2nc(CC)sc2n1	/	/	/	.	.	.
Cc1ccc(NC(=O)Cn2c(=O)ccc3cc(S(=O)(=O)N4CCCC4)ccc32)cc1N(C)C	/	/	/	.	.	.
Cc1ccc(-c2nc3c4ccccc4ccn3c2Cc2ccccc2)cc1	/	/	.	.	.	?
SMILES	Mito fusion act	A-T KAP1 phos	aSyn yeast inh	TDP-43 yeast inh	Abeta yeast res	FUS yeast rescue
Cc1ccc2occ(CC(=O)N(Cc3ccc(C(C)C)cc3)C3CCS(=O)(=O)C3)c2c1 (stereo not drawn)	/	/	/	?	.	?
COc1cc2c(cc1OC)CN(C(=O)/C=C/c1ccc(F)cc1)CC2	.	.	.	?	.	.
CCN(Cc1ccccc1)C(=O)c1oc2ccc(S(=O)(=O)N3CCOCC3)cc2c1C	10µM	.	.	.	.	.
Cc1cccc(NCc2ccc([N+](=O)[O-])s2)c1	.	.	.	?	.	.
COc1ccc(-c2cc3ncc(C)n3c(Nc3ncccc3C(N)=O)n2)cc1OC	.	/	.	/	/	/
Cn1nc(C(=O)NCc2ccccc2Cl)c2c1-c1ccccc1SC2	/	/	/	.	.	.
Cc1ccc2oc(=O)c(S(=O)(=O)c3ccc(C(C)(C)C)cc3)cc2c1	/	/	/	.	.	.
Cc1onc(-c2ccccc2)c1C(=O)OCC(=O)c1ccc(F)cc1	/	/	.	20µM	.	.
CCOCCn1c(COc2ccc(C)cc2)nc2ccccc21	?	.	.	.	.	/
O=C(Nc1ccc(F)cc1F)c1cc2c(=O)n3ccccc3nc2s1	/	/	/	.	.	.
